# What was measured:
# [1] = target: ATP-dependent RNA helicase DDX24 (UniProt Q9GZR7); assay: cross-linking mass spectrometry
# [2] = target: Spectrin alpha chain, non-erythrocytic 1 (UniProt Q13813); assay: cross-linking mass spectrometry
# Twinfilin-2 = target: T1, Twinfilin-2 (UniProt Q6IBS0); assay: cross-link between two proteins; cross-linking mass spectrometry
# T1 sequence: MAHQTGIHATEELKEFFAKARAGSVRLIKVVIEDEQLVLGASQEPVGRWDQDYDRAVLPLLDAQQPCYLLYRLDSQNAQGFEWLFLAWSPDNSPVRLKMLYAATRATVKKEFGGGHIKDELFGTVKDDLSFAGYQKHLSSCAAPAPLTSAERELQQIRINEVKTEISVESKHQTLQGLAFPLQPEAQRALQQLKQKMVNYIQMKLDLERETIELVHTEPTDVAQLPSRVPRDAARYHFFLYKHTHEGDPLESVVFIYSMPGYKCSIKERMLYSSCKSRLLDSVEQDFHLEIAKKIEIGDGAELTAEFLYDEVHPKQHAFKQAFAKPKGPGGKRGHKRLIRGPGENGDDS
# [3] = target: Superkiller complex protein 8 (UniProt Q9GZS3); assay: as above
substance,measurement,setting,value
"Large ribosomal subunit protein eL20, Q02543",listed as a hit,[1],yes
"Actin, cytoplasmic 1, P60709",listed as a hit,[2],yes
same,listed as a hit,Twinfilin-2,yes
"RNA polymerase-associated protein CTR9 homolog, Q6PD62",listed as a hit,[3],yes
